The values below come from PubChem BioAssay (Tox21).

Values without a mark were called inactive. Inconclusive results are not listed. Active and inactive are the calls of the source. Unless noted, calls follow the shape of the dose curve; as a rule, active = well fitted curve in the direction sought with a large enough effect in the repeat runs; inconclusive = weak or mixed curves; inactive = no such curve, though single readings can be large; an effect the other way counts as inactive or inconclusive.

A short description of assay [1]: qHTS assay to identify small molecule agonists of H2AX (AID 1224845; active = well fitted activation curve with a large enough effect in the signal ratio in the repeat runs, not every such curve was filed as active; the % refers to the signal ratio). The method, boiled down:
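Wild-type CHO-K1 cells, plated overnight, exposed 3hr at 37C to 15 concentrations (0.76% DMSO final). Lysed, then HTRF anti-pH2AX (S139) cryptate and anti-H2AX-d2 antibodies, 24 hr room temperature; 665/620 nm emission read.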
For orientation: Quantitative high-throughput screening tests each substance at several concentrations.

Assay [2] in a line: qHTS assay to identify small molecule agonists of the hypoxia (HIF-1) signaling pathway (AID 1224846; active = well fitted activation curve with a large enough effect in the signal ratio in the repeat runs, not every such curve was filed as active; the % refers to the signal ratio). The method, boiled down:
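HRE-bla ME-180 cells (beta-lactamase reporter under hypoxia response element) were plated at 2,000 cells/well in medium with 0.5% dialyzed FBS, rested 5 hrs, then given compounds in DMSO for 17 hrs at 37C, 5% CO2. Reporter induction was read with CCF4-AM FRET substrate.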

Assay [3] is described as follows: qHTS assay to identify small molecule antagonists of the estrogen related receptor (ERR) signaling pathway from Tox21 library (AID 1224848). Also: nearly all actives have a fitted effect of over 50% in size. The method in brief: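 Luminescent reporter read-out (ONE-Glo) from NTP's ERR cell line after 18 h treatment at 37 C with DMSO-dissolved Tox21 compounds; cells pre-plated 6 h beforehand at 2,000 per well.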
Assay [4] can be described thus: qHTS assay to identify small molecule agonists of the estrogen related receptor (ERR) signaling pathway from Tox21 library (AID 1224849; calls by dose curve; also: nearly all actives have a fitted effect of over 15% in size). The note with it: ERR reporter cell line, ONE-Glo luciferase, 18 h; at 92.4 µM (top of the series) unless noted. The method, boiled down: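 ERR reporter cell line (NTP) seeded, rested 6 h at 37 C/5% CO2, then pinned with Tox21 compounds in DMSO. After 18 h at 37 C, ONE-Glo luciferase luminescence was read following 30 min at room temperature.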

The nature of assay [5]: qHTS RealTime-Glo MT Cell Viability Assay in HepG2 cells - 24 hour (AID 1224867). Also: nearly all actives have a fitted effect of over 50% in size. The method in brief: (§1)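 HepG2 cells (600/well) were dispensed with RealTime-Glo reagents, incubated 5 h at 37 °C, then treated with compounds in DMSO for up to 40 h. Nonlytic NanoLuc luminescence reflecting viable cells was read at each stated time point.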
Assay [6] can be described thus: A CellTox Green Cytotoxicity Assay to monitor cytotoxicity in HEK293 cells - 0 hour (AID 1224869). Also: nearly all actives have a fitted effect of over 50% in size. The method, boiled down: (§2)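 HEK293 cells premixed with CellTox Green dye were seeded at 600 cells/well and left 5 h at 37 C/5% CO2 before pin transfer of 23 nL compound in DMSO. Fluorescence from dye bound to dead-cell DNA was read during 40 h treatment.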
A short description of assay [7]: qHTS RealTime-Glo MT Cell Viability Assay in HepG2 cells - 40 hour (AID 1224870). Also: nearly all actives have a fitted effect of over 50% in size. The method, boiled down: (§3)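 HepG2 cells (600/well) mixed with RealTime-Glo MT reagent, settled 5 h at 37 C/5% CO2 before compound addition. Nonlytic NanoLuc luminescence from viable-cell prosubstrate reduction read repeatedly during 40 h treatment at 37 C.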
Assay [8] is described as follows: A CellTox Green Cytotoxicity Assay to monitor cytotoxicity in HEK293 cells - 40 hour (AID 1224871). Also: nearly all actives have a fitted effect of over 45% in size. The method, boiled down: as §2
Assay [9] is described as follows: qHTS RealTime-Glo MT Cell Viability Assay in HEK293 cells - 16 hour (AID 1224872). The method in brief: (§4)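 HEK293 cells seeded with NanoLuc/prosubstrate reagent, rested 5 h at 37 C, then dosed and kept at 37 C up to 40 h. Nonlytic real-time luminescence from viable cells read at 0, 8, 16, 24, 32 and 40 h.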
A short description of assay [10]: qHTS RealTime-Glo MT Cell Viability Assay in HepG2 cells - 8 hour (AID 1224873). Also: nearly all actives have a fitted effect of over 55% in size. The method in brief:
as §3

The nature of assay [11]: A CellTox Green Cytotoxicity Assay to monitor cytotoxicity in HEK293 cells - 24 hour (AID 1224875). Also: nearly all actives have a fitted effect of over 45% in size. The method in brief:
as §2

A short description of assay [12]: A CellTox Green Cytotoxicity Assay to monitor cytotoxicity in HepG2 cells - 16 hour (AID 1224876). Also: nearly all actives have a fitted effect of over 45% in size. The method, boiled down:
(§5)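 HepG2 cells were seeded together with the CellTox Green dye at 600 cells/well, left 5 h at 37 C/5% CO2, then given compounds in DMSO. Fluorescence from dye bound to dead-cell DNA was read repeatedly over 40 h of treatment at 37 C.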

Assay [13] can be described thus: qHTS RealTime-Glo MT Cell Viability Assay in HepG2 cells - 32 hour (AID 1224877). Also: nearly all actives have a fitted effect of over 55% in size. The method, boiled down:
as §1

Assay [14] in a line: A CellTox Green Cytotoxicity Assay to monitor cytotoxicity in HepG2 cells - 24 hour (AID 1224878). Also: nearly all actives have a fitted effect of over 45% in size. The method in brief: as §5
Assay [15] is described as follows: A CellTox Green Cytotoxicity Assay to monitor cytotoxicity in HepG2 cells - 40 hour (AID 1224879). Also: nearly all actives have a fitted effect of over 40% in size. Also: potency is read from the fitted curve at half-maximal effect. The method in brief: as §5
A short description of assay [16]: qHTS assay to identify small molecule agonists of the hypoxia (HIF-1) signaling pathway - cell viability counter screen (AID 1224844; calls by dose curve; also: nearly all actives have a fitted effect of over 50% in size; also: potency is read from the fitted curve at half-maximal effect). The method, boiled down:
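HRE-bla ME-180 cells in medium with 0.5% dialyzed FBS were preincubated 5 hrs at 37C, exposed to compounds for 17 hrs, then viability was read as CellTiter-Glo luminescence after 30 min at room temperature, in the reporter wells.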

A short description of assay [17]: qHTS assay to identify small molecule agonists of H2AX - cell viability counter screen (AID 1224847; calls by dose curve; also: top concentration of the series differs between compounds; nearly all actives have a fitted effect of over 30% in size). The method in brief: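 After overnight plating of 1000 CHO-K1 cells per well, a 15-concentration compound series was applied for 3 hr at 37C. Luminescence from CellTiter-Glo, read following 30 min at room temperature, reflected cell viability.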
Assay [18] is described as follows: qHTS RealTime-Glo MT Cell Viability Assay in HEK293 cells - 32 hour (AID 1224868). The method in brief:
as §4

The nature of assay [19]: qHTS RealTime-Glo MT Cell Viability Assay in HEK293 cells - 40 hour (AID 1224874). Also: nearly all actives have a fitted effect of over 50% in size. The note with it: RealTime-Glo luminescence; max response: active compounds read low. The method, boiled down:
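HEK293 cells mixed with RealTime-Glo reagents (NanoLuc plus cell-permeant prosubstrate) at 600 cells/well, preincubated 5 h at 37 C/5% CO2, then given 23 nL compound in DMSO. Nonlytic luminescence from viable cells was read at 0, 8, 16, 24, 32 and 40 h.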
% is scaled to controls: 0 for no effect and ±100 for the full control effect.

Consider `CCCCc1ccc2nc(NC(=O)OC)[nH]c2c1`, for which the Potency entry in assay [1], in assay [3], in [5], in [6], in [7] and in [8] was “inactive” in each case. The Potency result in [9], in assay [11], in [12], in [13] and in [14] was “inactive” each time. Moreover, the compound was classed as inactive in assay [2] and in assay [10]. For the same compound, in assay [4], the activity change, positive = activation was 17.3% [at 42.5 µM] (active). In assay [15], the Potency was 338 nM (active).
In the case of `Nc1ccc(Oc2ccc(N)c(N)c2)cc1`, the Potency entry in [16], in assay [17], in assay [3], in assay [5], in assay [6] and in assay [7] was “inactive” in each case. For the same compound, the Potency entry in assay [8], in [11], in assay [12] and in [13] was “inactive” in each case. In addition, in [2], the outcome was inactive. Besides, in assay [4], the activity change, positive = activation is 53.1% (active).
With `CC1(C)S[C@@H]2[C@H](NC(=O)C(C(=O)O)c3ccccc3)C(=O)N2[C@H]1C(=O)O` (stereo partly specified), the Potency result in [16], in assay [1], in [3], in assay [5], in assay [18] and in [6] was “inactive” each time. The Potency result in assay [7], in assay [8], in [9], in assay [11], in [12] and in assay [13] was “inactive” in each case. For the same compound, the Potency entry in [14] and in assay [15] was “inactive” in each case. For the same compound, the activity change, positive = activation in assay [4] was 8.06% [at 42.5 µM]. The result in assay [10] was inactive. Besides, the max response in [19] was -0.907%.
Regarding `O=C(O)CN(CCN(CC(=O)O)CC(=O)O)CCN(CC(=O)O)CC(=O)O`, the activity change, negative = cytotoxicity in assay [16] was -7.94% [at 15.8 µM]; in [17], 0.16% [at 31.6 µM]; in assay [5], 0.5% [at 15.8 µM]. Moreover, in [1], the activation (H2AX phosphorylation) is 1.06% [at 31.6 µM]. Also, the activity, negative = inhibition in [3] is 11.2% [at 19 µM]. The activity change, positive = activation in assay [4] was 5.66% [at 19 µM]. Besides, the figures for the cytotoxicity in [6] and in assay [14] were 4.99% [at 15.8 µM] and 28.9% [at 15.8 µM], respectively. Also, the activity change, negative = cytotoxic was 0.22% [at 15.8 µM] in assay [7] and 0.371% [at 15.8 µM] in assay [13]. For the same compound, the cytotoxicity increase in [8] was 19.7% [at 15.8 µM]; in assay [12], 29.9% [at 15.8 µM]; in [15], 29.3% [at 15.8 µM]. Besides, in assay [10], the viability change, negative = cytotoxic is -0.356% [at 15.8 µM]. In [11], the activity change was 15.9% [at 15.8 µM, active compounds read high].
For the compound `O=c1oc2c(O)c(O)cc3c(=O)oc4c(O)c(O)cc1c4c23`, the activity change, negative = cytotoxicity in assay [16] was 0.799% [at 15.8 µM]; in assay [17], 0.906% [at 31.6 µM]; in [5] it was -9.61% [at 15.8 µM]; in assay [9] it was -3.75% [at 15.8 µM]. Further, the activation in [2] was -0.716% [at 15.8 µM]. For the same compound, the activity, negative = inhibition in assay [3] was 4.6% [at 19 µM]. Besides, the activity change, positive = activation in assay [4] is 2.5% [at 19 µM]. The activity change, negative = cytotoxic in [18] was -21.3% [at 15.8 µM]; in [7] it was -12.4% [at 15.8 µM]; in [13], -12.3% [at 15.8 µM]. The values for the cytotoxicity in assay [6] and in [14] were 10.4% [at 15.8 µM] and 4.4% [at 15.8 µM], respectively. Also, the cytotoxicity increase in [8] is 16.8% [at 15.8 µM]; in assay [12], 1.02% [at 15.8 µM]. Also, the viability change, negative = cytotoxic in assay [10] is 0.835% [at 15.8 µM]. Further, in assay [19], the max response is -22.4%. Also, the activity change in [11] is 21.9% [at 15.8 µM, active compounds read high].
`OCc1c2ccccc2cc2ccccc12`: the Potency entry in assay [16], in [17], in [5], in assay [6], in assay [7] and in assay [8] was “inactive” in each case. Further, the Potency result in assay [11], in assay [12], in assay [13], in assay [14] and in assay [15] was “inactive” in each case. In addition, the compound was called inactive in assay [2]. The activity change, positive = activation in assay [4] is -18.3%.
On to `CC1=C(CC(=O)O)c2cc(F)ccc2/C1=C\c1ccc(S(C)(=O)=O)cc1`, for which the Potency entry in assay [16], in assay [1], in [17], in assay [3], in [5] and in assay [18] was “inactive” each time. The Potency result in assay [6], in assay [7], in [8], in assay [9], in assay [11] and in assay [12] was “inactive” in each case. In addition, the Potency result in [13], in [14] and in assay [15] was “inactive” in each case. In addition, the activity change, positive = activation in assay [4] is 5.91% [at 42.5 µM]. Besides, the max response in [19] was 8.4%.
Regarding `CCOc1ccc2nc(N)sc2c1`, the Potency result in assay [16], in [3], in assay [5], in assay [18], in assay [6] and in assay [7] was “inactive” each time. Moreover, the Potency result in [8], in assay [9], in assay [11], in assay [12], in assay [13] and in assay [14] was “inactive” throughout. Moreover, the Potency result in assay [15] is “inactive”. In addition, the call in [2] and in assay [10] was inactive. In assay [4], the activity change, positive = activation is 78% (active). In addition, the max response in [19] is -4.71%.
Regarding `c1ccc(CN(CC2=NCCN2)c2ccccc2)cc1`, the Potency result in assay [16], in [1], in [17], in [3], in assay [5] and in assay [18] was “inactive” in each case. Besides, the Potency result in assay [6], in assay [7], in assay [8], in [9], in [11] and in [12] was “inactive” each time. The Potency entry in assay [13], in assay [14] and in assay [15] was “inactive” in each case. Moreover, in assay [4], the activity change, positive = activation is -0.231% [at 42.5 µM]. In addition, in assay [10], the compound was called inactive. The max response in [19] was -19.9%.
In the case of `CC(C)C1=CC2=CC[C@@H]3[C@](C)(CCC[C@@]3(C)C(=O)O)[C@H]2CC1`, the Potency in [16] was 43.6 µM (active). Further, the Potency entry in assay [1], in assay [17], in assay [5], in assay [18], in assay [6] and in assay [7] was “inactive” throughout. In addition, the Potency entry in [8], in assay [9], in assay [11], in [12], in [13] and in [15] was “inactive” throughout. Besides, in [4], the activity change, positive = activation was -16.7%. Besides, in [19], the max response is 3.7%.
